# Source: PubChem BioAssay
# Pf growth 96h: P. falciparum growth inhibition at 96 hour, primary screen for plastid delayed-death inhibitors. AID 504834. P. falciparum luciferase reporter growth, 96 h. 320,000 tested, 6.9% active. Potency, µM (series often up to 28.7 µM), for the others: at the highest dose activity change, negative = inhibition, hits mostly inhibitors; also: potency is read from the fitted curve at half-maximal effect
#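 P. falciparum expressing integrated firefly luciferase, in erythrocytes at 2% hematocrit, 0.05% parasitemia, incubated with compounds 96 h at 37 C, 5% CO2. Growth inhibition read as loss of luminescence; two-generation exposure targets delayed-death apicoplast inhibitors.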
# Pf growth 48h: P. falciparum growth inhibition at 48 hours (one generation) | P. falciparum luciferase growth in erythrocytes, 48 h | Potency, µM (doses to about 28.7 µM), for the others: at the highest dose activity change, negative = inhibition, usual class: inhibitors | 310,000 tested, 5.9% active | AID 504832; also: potency is read from the fitted curve at half-maximal effect
#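 Luciferase-expressing parasites in RBCs, 2% Hct / 0.1% parasitemia final; RPMI 1640 + 0.5% Albumax; 37 C, 5% CO2, one generation; luminescence read-out, lower signal = inhibition.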
# HCV inhibitor: blocks hepatitis C virus; Potency, µM (series often up to 41.8 µM), inactives show top-dose activity change, negative = inhibition, most hits filed as inhibitors; 340,000 tested, 3.4% active; AID 651820; Huh7.5.1 HCVcc-Cre infection, luciferase reporter, 44 h; also: potency is read from the fitted curve at half-maximal effect
#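 Cells seeded at 1,000/well and cultured 4 h, then compounds added followed by HCVcc-Cre virus (~0.5 moi). After 44 h further culture, luciferase substrate was added, plates held 15 min at room temperature, and luminescence read for 15 sec.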
# HCMV antiviral: blocks human cytomegalovirus replication; HFF cells, HCMV-luciferase reporter, 72 h; active compounds read low; activity change, negative = inhibition, % at 57.5 µM; 410,000 tested, 4.5% active; AID 1259415; in the data active = activity change below about -60%; inconclusive = no clear call, values can overlap the other calls; inactive = above about -39%
#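 Two compound doses tested in HFFs infected with HCMV-luciferase, MOI 1 PFU/cell, 72 h at 37C. Lysate luminescence read with OneGlo; data normalized against buffer-only and 10uM Salinomycin inhibitor controls.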
# An asterisk follows results filed as active; ? = inconclusive; / = not tested or not shown; + = active, no number; ! = a repeat was not active; [ ] = remark or other dose. Compounds with a hit are over-represented: about 13% of the library has one in this group of screens. Unless noted, calls follow the shape of the dose curve; as a rule, active = well fitted inhibition curve with a large enough effect; inconclusive = small, poorly fitted or top-dose-only effect, or another doubt; inactive = no such curve, though single readings can be large or run the other way. % is scaled to controls: 0 for no effect and ±100 for the full control effect.
SMILES,Pf growth 96h,Pf growth 48h,HCV inhibitor,HCMV antiviral
CC(c1nnc(SCC(=O)Nc2ccc3[nH]c(=O)[nH]c3c2)n1Cc1ccccc1)N(C)C (stereo unspecified),39.4%,/,18.2%,-9.3
CCOC(=O)[C@]12CCCC=C1N(CCc1ccc(OC)c(OC)c1)C(=O)[C@H](CC(=O)NCCCCc1ccccc1)C2,/,/,/,60.7
COc1ccc(/C=C2\SC(=S)N(CCC(=O)Nc3cccc(O)c3)C2=O)cc1OC,?,0.4%,-22.5%,-24.1
Cc1nn(C)c2c1c(C(F)(F)F)cc(=O)n2CC(=O)NCc1ccccc1Cl,/,/,/,6.7
Cc1ccc2c(c1)N(C)/C(=C/c1cccc[n+]1CCO)S2,15.8%,1.85µM*,?,-97.1*
CC(C)CNc1ncnc2c1ncn2[C@H]1CN(Cc2cccc3ccccc23)C[C@@H](CO)O1,/,/,/,-69.6*
CCCCn1cc(S(=O)(=O)c2ccc(CC)cc2)c(=O)c2cc(F)c(N3CCCC(C)C3)cc21 (stereo unspecified),/,/,/,-0.3
CCOC(=O)/C(C#N)=C1\Nc2ccccc2N=C1N(CC(C)C)CC(C)C,19.3%,2.33µM*,-6.7%,-34.6
Cc1cnc(NC(=O)c2ccc(-c3ccc([N+](=O)[O-])cc3)o2)s1,6.57µM*,?,-6.8%,?
COc1ccc(-c2cnc(C)o2)cc1S(=O)(=O)Nc1ccc(C)c(N(C)C)c1,/,/,/,16.2
Cc1cc(CNC(=O)C2CCC(=O)N(CCc3cccc(F)c3)C2)on1 (stereo unspecified),13.1µM*,-2.0%,7.2%,15.5
CCc1ccc(NC(=O)c2cc3sc(Cl)cc3n2C)cc1,/,/,/,56.3
CCN(CC)S(=O)(=O)c1cccc(-c2nnc(SC(C)C(=O)NCCC3=CCCCC3)o2)c1 (stereo unspecified),9.9%,?,11.2µM*!,?
CCCCSC1=C(C#N)C(c2ccccc2C)CC(=O)N1 (stereo unspecified),?,/,-4.6%,?
COc1ccc(Nc2c(-c3ccc(F)cc3)nc3nc(C)cc(C)n23)cc1,/,/,/,-66.8*
Cc1ccc(OC(=O)COc2ccccc2C)cc1,14.9%,-1.6%,10.6%,34.1
O=C(NCC1CCCCC1)c1ccc(Cl)c(S(=O)(=O)N2CCOCC2)c1,?,?,?,0.0
Cc1cccc(NC(=O)C[n+]2cccc(C)c2)c1,0.657µM*,?,11.1%,27.6
CCOC(=O)c1sc(NC(=O)C(OC(C)=O)c2ccccc2)nc1C (stereo unspecified),10.4µM*,-24.0%,3.9%,12.5
Cc1nc2nncn2c(NCc2ccc(Cl)cc2)c1C,/,/,/,-39.2
CC(=O)O[C@@H]1[C@H](OC(=O)CC(C)C)c2c(ccc3ccc(=O)oc23)OC1(C)C,?,-14.7%,?,-8.5
OCc1ccnc2c(O)cccc12,?,2.33µM*,?,1.9
CC1(C)CC(=O)c2cc(OCC(=O)N3CCOCC3)ccc2O1,-14.1%,-11.8%,3.9%,7.2
COc1ccc(-c2nc3ccc(C)cn3c2Nc2ccc3c(c2)OCO3)cc1,/,/,/,-106.2*
Cc1ccc2nc(-c3ccccc3O)c(Nc3ccc4c(c3)OCCO4)n2c1,11.7µM*,11.7µM*,-0.3%,?
SMILES,Pf growth 96h,Pf growth 48h,HCV inhibitor,HCMV antiviral
Cc1ccc(N(CN2C(=O)c3ccccc3C2=O)C(=O)c2ccc([N+](=O)[O-])cc2[N+](=O)[O-])cc1,3.7µM*,20.1%,11.0%,-0.8
CCOC(=O)c1c(NC(=O)c2cc3nc(-c4ccccc4)cc(C(F)(F)F)n3n2)sc2c1CCC(C)C2 (stereo unspecified),/,/,/,6.2
CCOc1cccc(-c2c(C(=O)N/N=C/c3ccc(C)s3)nnn2-c2nonc2N)c1,14.7µM*,?,2.5%,9.0
Cc1ccccc1C(=O)N=c1c(C#N)cc2c(=O)n3cccc(C)c3nc2n1Cc1ccco1,-14.8%,/,/,/
Cc1nn(C)c(Cl)c1CN1CCCC(CCC(=O)NCc2ccccc2F)C1 (stereo unspecified),-13.4%,9.1%,-15.2%,?
CC(C)Oc1ccc(C(=O)Nc2cc(S(=O)(=O)N3CCOCC3)ccc2N2CCOCC2)cc1,?,13.1µM*,?,17.0
C=Cn1cc[n+](CC(=O)c2ccc(Br)cc2)c1,6.57µM*,?,12.4%,3.8
CCc1ccc(NC(=O)CCn2c(-c3ccc(OC)cc3)cc(C(C)=O)c2C)cc1,/,/,/,0.0
O=C(Cn1c(-c2cccs2)cc2cc(Cl)ccc21)N1CCN(c2ccccc2F)CC1,/,/,/,-13.2
COc1ccc(/C=C2/SC(=S)N(CCCC(=O)Nc3ccccc3C(=O)O)C2=O)cc1,?,5.4%,27.6%,-34.0
CCOc1ccc2nc(NC(=O)CS(=O)(=O)c3ccc(Cl)cc3)sc2c1,/,/,/,+
Cc1ccc(S(=O)(=O)c2ncccc2[N+](=O)[O-])cc1,?,/,?,-101.5*
CN1CCN(c2nc(-c3ccccc3)ncc2S(=O)(=O)c2ccccc2)CC1,?,?,10.9%,4.7
c1csc(-n2nc3ccccc3n2)c1,8.5%[5.75 µM],50.6%,-27.7%,-65.6*
O=C(NC1CCCCC1)C1CN(S(=O)(=O)c2ccccc2)CCN1S(=O)(=O)c1ccccc1 (stereo unspecified),11.7µM*,-9.4%,-1.8%,-12.6
O=C(NCc1cccs1)c1ccc2c(c1)N(Cc1cccc(F)c1)C(=O)c1ccccc1S2,/,/,/,18.4
CC(C)Cc1[nH]c(=O)c(C#N)c2c1COC(C)(C)C2,/,-16.2%,-1.3%,-16.9
N#CCSc1nc2ccccc2c2nc3ccccc3n12,7.38µM*,?,?,-103.1*
Cc1ccc(CNC(=O)c2cc3c(=O)n4ccccc4nc3n(CC3CCCO3)c2=N)cc1 (stereo unspecified),?,2.62µM*,?,/
CC(=O)c1cccc(NC(=O)C(CC(C)C)NC(=O)C2CCCCC2)c1 (stereo unspecified),-3.8%,5.86µM*,-0.2%,-33.4
CCN(CC)c1ccc(C2NC(=O)NC(C)=C2C(=O)Nc2ccccc2)cc1 (stereo unspecified),2.62µM*,/,-12.2%,-7.4
CN(CC(=O)N1CCN(Cc2ccccc2)CC1)S(=O)(=O)c1ccc(F)cc1,11.7µM*,3.6%,-10.3%,47.6
COc1ccc(OC)c(CCNc2nc3cnc(-c4ccccc4Oc4ccccc4)cc3n2C)c1,/,/,/,-15.3
CCCn1nc(C(=O)Nc2nc(-c3ccccn3)cs2)c2ccccc2c1=O,4.15µM*,4.15µM*,5.01µM*,27.6
CN(C)c1ccc(C(C(=O)NCc2ccccc2)N(Cc2ccco2)C(=O)c2snc(C(N)=O)c2N)cc1 (stereo unspecified),?,?,12.6µM*,-76.4*
